# Measured values taken from PubChem BioAssay (NCI).
# Compounds without any hit were thinned out: in the full panel of roughly 83,000, 20% have a hit.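 96-well plates, one dose, 48 hours. Percent growth reported; active if below 10.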 A number with no mark means an inactive call. Activity calls are given as the source filed them.
# Experiments:
# Test in all cases: NCI-60 one-dose screen, 48 h (100 = growth as untreated, 0 = no growth, -100 = all killed)
# Details in all cases: 10 µM unless noted
# HCT-15 colon = system: HCT-15 colon
# HT29 colon = system: HT29 colon
# SNB-75 CNS = system: SNB-75 CNS
# SNB-19 CNS = system: SNB-19 CNS
# PC-3 prostate = system: PC-3 prostate
# SK-MEL-5 melanoma = system: SK-MEL-5 melanoma
# UACC-62 melanoma = system: UACC-62 melanoma
# LOX IMVI melanoma = system: LOX IMVI melanoma
# SK-MEL-28 melanoma = system: SK-MEL-28 melanoma
# U251 CNS = system: U251 CNS
Compound,growth (HCT-15 colon),growth (HT29 colon),growth (SNB-75 CNS),growth (SNB-19 CNS),growth (PC-3 prostate),growth (SK-MEL-5 melanoma),growth (UACC-62 melanoma),growth (LOX IMVI melanoma),growth (SK-MEL-28 melanoma),growth (U251 CNS) [%]
CCOC(=O)c1c(C)oc2ncnc(Nc3ccc(NC(=O)Nc4cccc(Cl)c4)cc3)c12,59%,37.1%,70.6%,84.7%,41.2%,53%,69.1%,64.1%,61.8%,
COc1cc(OC)c(/C=C/c2ccc3ccccc3[n+]2C)c(OC)c1,77.5%,3.11% (active),11.2%,,10.7%,-74% (active),0.263% (active),-33.2% (active),9.89% (active),13.3
COc1cc(OC)cc(-c2ccc(-c3ccc(C(=N)N)cc3)s2)c1,-79.6% (active),-68.8% (active),-94.9% (active),-71.8% (active),-94.7% (active),-100% (active),-85.1% (active),-86.3% (active),-87.7% (active),
Nc1nc2c(c3cnccc13)C(c1cccc(Cl)c1)Cc1cnccc1-2 (stereo not drawn),7.84% (active),4.99% (active),21%,29.2%,,-16.3% (active),26.7%,8.05% (active),56%,
O=C(Nc1ccccc1)Nc1ccc(Nc2ncnc3sc4c(c23)CCCC4)cc1,110%,96.2%,93.3%,95.9%,89.9%,97.3%,97.9%,99.5%,116%,
CCOC(=O)c1c(C)oc2ncnc(Nc3ccc(C(=O)NCCc4ccccc4)cc3)c12,92.3%,58.9%,7.02% (active),84.1%,59.2%,85.6%,,75.2%,87.9%,
Nc1ncn([C@@H]2O[C@H](CO)[C@@H](O)C2(F)F)c(=O)n1,52.2%,70.1%,65%,58.9%,63.6%,70.8%,47.3%,34.5%,78.5%,
COc1cc2ncnc(-n3ncc4cc(NC(=O)Nc5ccc(Cl)c(C)c5)ccc43)c2cc1OC,103%,73.6%,82.7%,109%,65.6%,88%,88.9%,98%,80.5%,
Cc1ccc(OCCn2ccc(=O)n(CCOc3ccc(Cl)cc3C(=O)c3cc(C)cc(C)c3)c2=O)cc1,27.8%,18.9%,33.5%,57.5%,29.2%,49.2%,32.7%,47%,68.3%,
CCOc1ccc(Br)cc1/C=C(\C#N)c1ccc([N+](=O)[O-])cc1,84.7%,87.1%,22.1%,,71.2%,81.8%,91.7%,87.8%,58.6%,67.3
COc1cc2ncnc(Nc3ccc4c(cnn4C(=O)Nc4ccccc4)c3)c2cc1OC,83.2%,51.1%,114%,95.4%,98.9%,90.9%,114%,93.2%,77.3%,
COc1cc(C(=O)Nc2ccc(N(C)C)cc2)cc(OC)c1OC,73.3%,86.2%,74.9%,,91.4%,89.9%,82%,93.3%,,95.4
COc1cc(-c2cc3cnccc3c3nc(N)c4ccncc4c23)cc(OC)c1OC,38.5%,47.6%,-2.5% (active),53.3%,37.3%,44.6%,41.6%,36.1%,75.3%,
CN1NC(c2ccccc2)NN(C)C1=O,96.6%,107%,77.8%,97.2%,88.6%,97.8%,91.6%,92.5%,107%,
